Rows were chosen to be rich in hits. Some 3.2% of all compounds tested hit in one or more screens of this group.
Sm TGR inh – blocks Schistosoma mansoni thioredoxin glutathione reductase; Potency, µM (titrated, usually from 114 µM), for inactives: at the top dose activity change, negative = inhibition, actives largely listed as inhibitors; 360,000 tested, 3% active; AID 485364; purified TGR, DTNB reduction, TNB absorbance 405 nm; Q962Y6; note: nearly all actives have a fitted effect of over 60% in size
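First, TGR (20 nM dispensed) and NADPH were mixed with compound. Second, a 15 min room-temperature incubation followed. Third, further NADPH and then DTNB were added to start the reaction. Finally, TNB absorbance was monitored kinetically.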
LmPK inh – blocks Leishmania mexicana pyruvate kinase activity; purified LmPK, Kinase-Glo ATP luminescence, 1 h; 290,000 tested, 0.37% active; AID 1721; Q27686; Potency, µM (doses to about 57.5 µM), for the others: at the top dose activity change, negative = inhibition, actives largely listed as inhibitors
Target sequence (Q27686 whole entry, looked up): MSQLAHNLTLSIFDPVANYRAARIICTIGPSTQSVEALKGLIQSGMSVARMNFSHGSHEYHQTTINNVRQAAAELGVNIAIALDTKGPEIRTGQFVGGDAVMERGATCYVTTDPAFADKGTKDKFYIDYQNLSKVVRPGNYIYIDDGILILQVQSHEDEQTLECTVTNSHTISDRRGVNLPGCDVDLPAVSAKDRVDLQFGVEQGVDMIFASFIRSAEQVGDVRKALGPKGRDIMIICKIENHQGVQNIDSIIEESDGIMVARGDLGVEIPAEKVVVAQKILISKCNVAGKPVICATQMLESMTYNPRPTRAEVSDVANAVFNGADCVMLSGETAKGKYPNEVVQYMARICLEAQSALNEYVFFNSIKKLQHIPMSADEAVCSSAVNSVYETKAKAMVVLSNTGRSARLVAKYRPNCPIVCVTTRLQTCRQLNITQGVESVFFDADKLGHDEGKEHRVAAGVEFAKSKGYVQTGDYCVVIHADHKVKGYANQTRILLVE
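0.1 nM LmPK, 0.5 mM PEP, 0.1 mM ADP; 50 mM imidazole pH 7.2, 7 mM MgCl2, 50 mM KCl; 1 h RT. Kinase-Glo luminescence readout, normalized to no-enzyme (full inhibition) and uninhibited wells.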
AMA1 RON2 block – inhibitors of Plasmodium falciparum AMA1-RON2 interaction | Potency, µM (series often up to 58.2 µM), for the others: at the top dose activity change, negative = inhibition, most hits filed as inhibitors | 360,000 tested, 0.2% active | AlphaScreen AMA1-biotinylated RON2 peptide binding;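 note: 0% = vehicle wells and -100% = peptide control; nearly all actives have a fitted effect of over 45% in size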
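AMA1 (3D7) with his tag at 25 nM final met compounds first, then biotinylated RON2 peptide at 25 nM; detection used donor plus acceptor beads, 10 µg/mL apiece, read by AlphaScreen after 30 min at room temperature.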
Tb PYK inh – blocks Trypanosoma brucei pyruvate kinase. TbPYK enzyme, Kinase-Glo Plus ATP luminescence, 45 min. AID 624173. Potency, µM (top dose mostly 76.8 µM), inactives show top-dose activity, negative = inhibition, actives largely listed as inhibitors. 410,000 tested, 0.12% active. Q57TT1; note: nearly all actives have a fitted effect of over 50% in size
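Luminescence from Kinase-Glo Plus, added after a 45-minute room-temperature reaction, served as the end-point read-out. The enzyme and substrate were preincubated with compound before ADP (130 uM final) initiated turnover. Concentration-effect curves came from normalized qHTS data.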
RE007 growth inh – less growth of the S. pombe RE007 Vpr strain. AID 651644. Potency, µM (titrated, usually from 92.2 µM), without a hit: at the highest dose activity change, negative = less growth, usual class: inhibitors. S. pombe RE007 Vpr strain, BacTiter-Glo ATP luminescence, 24 h. 360,000 tested, 0.21% active; active = well fitted falling curve with a large enough effect; inconclusive = small, poorly fitted or top-dose-only effect; inactive = no such curve, though single readings can be large or run the other way; note: nearly all actives have a fitted effect of over 50% in size
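Fission yeast strain RE007, carrying one chromosomally integrated HIV-1 vpr copy, was seeded at OD 0.01 in PMG+AL medium with 23 nL pinned compound. After 24 h at 30 °C and 99% humidity, viability was read by BacTiter-Glo luminescence.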
Numbers without * were called inactive; ? = inconclusive; . = no result shown; [ ] = remark or other dose. Unless noted, calls come from the whole dose curve; as a rule, active = well fitted curve in the direction sought with a large enough effect; inconclusive = small, poorly fitted or top-dose-only effect, or another doubt; inactive = no such curve, though single readings can be large; an effect the other way counts as inactive or inconclusive. Unless noted, % is set by controls: 0 for no effect and ±100 for the full control effect; potency is the fitted concentration of half-maximal effect.

SMILES | Sm TGR inh | LmPK inh | AMA1 RON2 block | Tb PYK inh | RE007 growth inh
COc1ccc(OC)c(Nc2ncc3c(n2)CCN(Cc2cc(OC)c(OC)c(OC)c2)C3)c1 | 2% | . | . | 7% | .
Cc1ccc(C2C=C(c3ccc(Cl)cc3)Nc3nc(NC(=O)c4ccco4)nn32)cc1 (stereo not drawn) | 13µM* | . | . | -12% | .
CN(Cc1ccccc1)c1ccc2cc(S(=O)(=O)N3CCCCC3)ccc2n1 | 5% | . | . | 0% | .
CC(C)Oc1ccc(CNC(=O)CN2C(=O)CCn3nc(-c4cn(C)c5ccccc45)cc32)cc1 | -1% | . | . | 1% | .
Cc1ccc2nc(N(CCCN(C)C)C(=O)c3ccc4ncsc4c3)sc2c1 | 1% | 2% | -3% | 25µM* | 4%
CS(=O)(=O)N1N=C(c2ccco2)CC1c1ccco1 (stereo not drawn) | 20µM* | 2% | -17% | 2% | -2%
O=C(NCc1cccs1)C(Cc1ccccc1)n1cccc1 (stereo not drawn) | 40µM* | 7% | -6% | 2% | 2%
COc1ccc(CCN2C(=O)CC(NCCc3ccc(S(N)(=O)=O)cc3)C2=O)cc1OC (stereo not drawn) | 18µM* | 10% | 1% | -10% | -10%
Nc1cc2sc(-c3ccc(C(=O)O)cc3)nc2cc1Cl | -12% | 16µM* | -3% | ? | ?
CC1=C(C(=O)Nc2ccccc2)C(c2ccncc2)n2nc(SCc3ccccc3F)nc2N1 (stereo not drawn) | 1% | . | . | 5% | .
CC(C)N1CCC(N2CCN(Cc3ccc(-c4ccc(Cl)cc4)o3)CC2CCO)CC1 (stereo not drawn) | 13µM* | 5% | -6% | -10% | 4%
Cc1ccc(OCc2n[nH]c(=S)n2C2CCCCC2)cc1 | 3% | 8.9µM* | 8% | ? | -15%
Nc1c(C(O)(C(F)(F)F)C(F)(F)F)ccc2ccccc12 | 40µM* | -2% | -15% | -1% | -5%
Cn1ncc(C(=O)N2CCN(c3ccc(F)cc3)CC2)c1C1CCN(C(=O)OC(C)(C)C)CC1 | -1% | . | . | 2%[15.4 µM] | .
CCc1cnc2c(c1SC(C(C)=O)C(=O)N(C)C)c(=O)n(C)c(=O)n2C (stereo not drawn) | -12% | . | . | 14µM* | .
COc1ccc(NC(=S)NC(=O)/C=C/c2ccco2)cc1 | 10µM* | 1% | 46% | -5% | 3%
c1ccc(-c2noc(-c3cccnc3)n2)nc1 | -10% | 14µM* | 24% | -29% | -10%
O=C(CN1CCN(C(=O)c2ccco2)CC1)N1CCc2[nH]c3ccccc3c2C1 | 20µM* | 0% | -11% | 2% | -12%
O=C(NCCNC(=O)c1ccccn1)c1ccc(Cl)cc1 | -3% | -2% | 1% | -1% | -3%
COc1ccc(N2CCN(C(=O)c3cn(C)c(=O)c4c3c3ccccc3n4C)CC2)cc1 | -6% | 8% | -28% | -7% | 6%
CCC(CC)C(=O)N1CCc2cc(OC)c(OC)cc2C1COc1ccc2c(C)cc(=O)oc2c1 (stereo not drawn) | -1% | . | . | -4% | .
CCCCN(Cc1cc2ccccc2[nH]c1=O)C(=O)c1cccc(Cl)c1 | 10% | . | . | 3% | .
CN(C)C(CNC(=O)NC1CCCCC1)c1cccnc1 (stereo not drawn) | 40µM* | 5% | 11% | -2% | 4%
O=C(Nc1nccs1)C(Cl)(Cl)Cl | -5% | 13% | -3% | 2% | 16%
O=C(CSc1ccc(Cl)cc1)Nc1cccc(NC(=O)c2ccco2)c1 | 12% | 0% | 0% | -14% | 7%
SMILES | Sm TGR inh | LmPK inh | AMA1 RON2 block | Tb PYK inh | RE007 growth inh
S=C(Nc1ccc(Oc2ccccc2)cc1)NC1CCCCCC1 | -1% | 3% | -1%[11.6 µM] | 4% | 2%
CCN1C(=O)NC2C1N(S(C)(=O)=O)CCN2S(C)(=O)=O (stereo not drawn) | 7% | 1% | 5% | -14% | -5%
COc1ccc(-n2nc3cc(C)c(NC(=O)c4ccc(-c5ccc(Br)cc5)o4)cc3n2)cc1 | -12% | . | . | 1% | .
CCn1ccnc1[C@@H]1C[C@H]2CN(Cc3cccc(Cl)c3)C(=O)[C@]23CCCN13 | 1% | 3% | 12% | -1% | 10%
Cc1ccc(S(=O)(=O)Nc2c(C)nn(C)c2C)cc1 | 50% | 6% | -1% | -2% | -2%
Nc1cc(OC(=O)c2ccco2)nn1S(=O)(=O)c1ccc(F)cc1 | 32µM* | 2% | -16% | -8% | -15%
CCCN1C(=O)/C(=C/c2ccc(C)o2)NC1=S | 6.3µM* | -26% | . | . | .
CCN1CC2([N+](=O)[O-])C=CC(=O)C([N+](=O)[O-])(C1)C2CC(=O)c1ccccc1 (stereo not drawn) | 13µM* | -12% | 0% | 3% | -15%
CCOC(=O)CSc1nc2sc3c(c2c(=O)n1Cc1ccccc1)CC(C)CC3 (stereo not drawn) | 0% | . | . | -8% | .
Cc1ccc(-c2cc(C(=O)Nc3nccs3)c3ccccc3n2)o1 | 7.1µM* | -18% | 83% | -25% | ?
COC(=O)c1ccc2nc(-c3ccco3)c(Cc3ccc(C)cc3)n2c1 | . | . | -17% | ? | -16%
COc1ccc(Cn2nnnc2C(c2cc3ccc(OC)cc3[nH]c2=O)N2CCC(C)CC2)cc1 (stereo not drawn) | 28µM* | 1% | -3% | -8% | -7%
CCc1ccc(-c2nc(CS(=O)CC(=O)NCc3ccco3)c(C)o2)cc1 (stereo not drawn) | 40µM* | 11% | -2% | 2% | 5%
O=C1NCC(COCc2ccco2)O1 (stereo not drawn) | 45µM* | 0% | -3% | 5% | ?
Cc1ccc(S(=O)(=O)n2nc(OC(=O)c3cccc(F)c3)cc2N)cc1 | 13µM* | 0% | -17% | -6% | -11%
CCOC(=O)c1cc2occc2n1CC(=O)N1CCCc2ccccc21 | 8.9µM* | 2% | -17% | -12% | -2%
O=C1CNC(=S)N1CCCn1ccnc1 | 9% | -14% | 25% | -9% | -3%
CCOC(=O)c1ccc(NC(=O)CN2c3ccccc3S(=O)(=O)c3ccccc32)cc1 | 3% | . | . | 3% | .
Cc1ccc(/C=c2\s/c(=C(/C#N)C(=O)N3CCCC3)n(Cc3ccco3)c2=O)s1 | 5µM* | -2% | -13% | -12% | 1%
CCOc1ccc(/C=N/O)cc1 | 0% | -2% | 2% | 0% | -7%
CCN(CC)c1ccc(NC(=O)c2ccco2)cc1 | -14% | 1% | -9% | -10% | -8%
Cc1c(Cl)cccc1-n1nc(C)c2c(C)cc(=O)n(CC(=O)N3CCCc4ccccc43)c21 | -7% | . | . | 3% | .
COc1cc2c(cc1OC)C1=C(C#N)CN(CC(=O)O)CN1CC2 | 35µM* | 6% | 50% | -4% | 6%
CCCN(CCC)CCCNC(=O)c1sc2nc3n(c(=O)c2c1C)CCC3 | -6% | . | . | 3% | .
COc1cc2c(cc1OC)C(COc1ccc(F)cc1)N(C(=O)c1ccc(S(=O)(=O)N3CCCC3)cc1)CC2 (stereo not drawn) | -2% | . | . | 1% | .

Screening results from PubChem.
